PubChem BioAssay (NCI)
The panel holds about 83,000 compounds, 20% with a hit somewhere; the sample as a whole holds those more often.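 Results are percent growth after 48 hours of single-concentration exposure. 100 means growth as in untreated cells, lower positive values show inhibition; negative values down to -100 show cell death.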 Activity calls are given as the source filed them. The calls were made as follows: active = growth percent below 10; inactive = the rest.

Experiments:
Assay in all cases: NCI-60 one-dose screen, 48 h (100 = growth as untreated, 0 = no growth, -100 = all killed)
Conditions in all cases: 10 µM unless noted
SK-MEL-2 melanoma = system: SK-MEL-2 melanoma
EKVX NSCLC = system: EKVX NSCLC
SN12C renal = system: SN12C renal
UO-31 renal = system: UO-31 renal
TK-10 renal = system: TK-10 renal
ACHN renal = system: ACHN renal
CAKI-1 renal = system: CAKI-1 renal
A498 renal = system: A498 renal
CCRF-CEM leukemia = system: CCRF-CEM leukemia
MOLT-4 leukemia = system: MOLT-4 leukemia

Measured: growth

COc1cccc([C@H]2c3[nH]c4ccccc4c3C[C@H]3C(=O)N(CCCCCCC(=O)NO)CC(=O)N23)c1
inactive: SK-MEL-2 melanoma 60.1% | EKVX NSCLC 82.6% | SN12C renal 62.8% | UO-31 renal 62.5% | TK-10 renal 87.6% | ACHN renal 69.1% | CAKI-1 renal 75.1% | A498 renal 75.6% | CCRF-CEM leukemia 14% | MOLT-4 leukemia 18.5%

O=C(CSc1nnc2n1S(=O)(=O)c1ccccc1N2c1ccccc1)Nc1nc2ccc(F)cc2s1
active: UO-31 renal -15.4%
inactive: SK-MEL-2 melanoma 56.8% | EKVX NSCLC 103% | SN12C renal 118% | TK-10 renal 125% | ACHN renal 91.3% | CAKI-1 renal 85.3% | A498 renal 122% | CCRF-CEM leukemia 127% | MOLT-4 leukemia 86.8%

CC(=O)OC[C@]12CCC(C)(C)C[C@H]1[C@@]1(O)[C@H](O)C[C@@H]3[C@@]4(C)CCCNC(C)(C)[C@@H]4CC[C@@]3(C)[C@]1(C)CC2
inactive: SK-MEL-2 melanoma 112% | EKVX NSCLC 101% | SN12C renal 99.5% | UO-31 renal 85.8% | TK-10 renal 103% | ACHN renal 109% | CAKI-1 renal 106% | A498 renal 86.5% | CCRF-CEM leukemia 102% | MOLT-4 leukemia 104%

C/C(=N/O)c1ccc(F)cc1
inactive: EKVX NSCLC 105% | SN12C renal 81.4% | UO-31 renal 80.8% | TK-10 renal 92.8% | CAKI-1 renal 61% | A498 renal 111% | CCRF-CEM leukemia 87.2% | MOLT-4 leukemia 77.7%
active: SK-MEL-2 melanoma 7.9% | ACHN renal -10.4%

Cc1cnc(C(=O)NNc2nc3sc4c(c3c(=O)n2C)C(C)CCC4)cn1 (stereo not given)
active: SK-MEL-2 melanoma -6.07% | EKVX NSCLC 6.08% | SN12C renal 9.01% | UO-31 renal -0.356% | ACHN renal 9.47% | CAKI-1 renal 2.74% | CCRF-CEM leukemia 2.41% | MOLT-4 leukemia 3.79%
inactive: TK-10 renal 27.2% | A498 renal 21.1%

COc1ccc(/C(C)=C(/c2ccc(OCCCN(C)C)cc2)c2ccc(OC(=O)Cc3ccccc3)cc2)cc1
inactive: SK-MEL-2 melanoma 91% | EKVX NSCLC 65.8% | SN12C renal 82.4% | UO-31 renal 53.4% | TK-10 renal 95.2% | ACHN renal 87.2% | CAKI-1 renal 92.9% | A498 renal 83.1% | CCRF-CEM leukemia 65% | MOLT-4 leukemia 47.5%

O=C1Nc2ccccc2/C1=C\c1nc(-c2ccccc2)n2ccccc12
inactive: SK-MEL-2 melanoma 94.2% | EKVX NSCLC 74.1% | SN12C renal 96.2% | UO-31 renal 79.8% | TK-10 renal 84.2% | ACHN renal 71.1% | CAKI-1 renal 76.5% | A498 renal 119% | CCRF-CEM leukemia 84.1% | MOLT-4 leukemia 88.1%

CSc1nc2sc3c(c2c(=O)n1-c1ccc([N+](=O)[O-])cc1)CCCCC3
inactive: SK-MEL-2 melanoma 101% | EKVX NSCLC 85.7% | SN12C renal 88.3% | UO-31 renal 90.8% | TK-10 renal 92.9% | ACHN renal 67.5% | CAKI-1 renal 71% | A498 renal 80.2% | CCRF-CEM leukemia 93.3% | MOLT-4 leukemia 93.3%

O=C1/C(=C/c2ccc(F)cc2)COc2ccc(O)cc21
active: CCRF-CEM leukemia 5.18%
inactive: SK-MEL-2 melanoma 114% | EKVX NSCLC 101% | SN12C renal 78.4% | UO-31 renal 64.5% | TK-10 renal 100% | ACHN renal 87.7% | CAKI-1 renal 75.8% | A498 renal 111% | MOLT-4 leukemia 51.7%

O=C(Nc1cccc([N+](=O)[O-])c1)c1cc2ccccc2cc1O
active: SK-MEL-2 melanoma 1.68% | EKVX NSCLC 3.68% | SN12C renal 0.988% | UO-31 renal 4.6% | ACHN renal 0.0296% | CAKI-1 renal -22.9% | A498 renal 1.58% | CCRF-CEM leukemia -12.7% | MOLT-4 leukemia -44.6%
inactive: TK-10 renal 17.4%

Cc1ccc2c3c(c(=O)[nH]c2c1)C1(C(C#N)=C(N)O3)c2cc(Br)ccc2-c2ccc(Br)cc21
inactive: SK-MEL-2 melanoma 32.6% | CCRF-CEM leukemia 32.6% | MOLT-4 leukemia 21.3%
active: EKVX NSCLC -32.9% | SN12C renal -32.3% | UO-31 renal -62.3% | TK-10 renal -36.2% | ACHN renal -15.8% | CAKI-1 renal -64.3% | A498 renal -18.8%

CCCCNc1ccc(C#N)c(OCCN(CC)CC)c1
inactive: SK-MEL-2 melanoma 105% | EKVX NSCLC 98.7% | SN12C renal 105% | UO-31 renal 84.6% | TK-10 renal 108% | ACHN renal 101% | CAKI-1 renal 98.6% | A498 renal 117% | CCRF-CEM leukemia 94.8% | MOLT-4 leukemia 88.2%

Clc1ccc2c(c1)N(c1ncnc3ccc(-c4cnc5[nH]ncc5c4)cc13)CC2
inactive: SK-MEL-2 melanoma 48.3% | EKVX NSCLC 16.8% | SN12C renal 19.5% | TK-10 renal 13.9% | ACHN renal 13% | CAKI-1 renal 11% | CCRF-CEM leukemia 31.9%
active: UO-31 renal 4.18% | A498 renal -45.2% | MOLT-4 leukemia 3.68%

Cn1ccnc1C(=O)C(=O)Nc1ccc(CC(=O)Nc2ccccc2)cc1
inactive: SK-MEL-2 melanoma 123% | EKVX NSCLC 102% | SN12C renal 103% | UO-31 renal 85.7% | TK-10 renal 116% | ACHN renal 107% | CAKI-1 renal 93.3% | A498 renal 103% | CCRF-CEM leukemia 105% | MOLT-4 leukemia 107%

CC(C)N1CN2C(=S)NC3C2N(C1)C(=S)N3C (stereo not given)
inactive: SK-MEL-2 melanoma 93.4% | EKVX NSCLC 103% | SN12C renal 97.6% | UO-31 renal 95.9% | TK-10 renal 97.2% | ACHN renal 117% | CAKI-1 renal 92.6% | A498 renal 102% | CCRF-CEM leukemia 94.8% | MOLT-4 leukemia 104%

O=C(Nc1nn(-c2ccc(Cl)cc2Cl)nc1-c1ccccc1)c1ccccc1
inactive: SK-MEL-2 melanoma 106% | EKVX NSCLC 113% | SN12C renal 98.9% | UO-31 renal 67.6% | TK-10 renal 117% | ACHN renal 94.8% | CAKI-1 renal 85.1% | A498 renal 116% | CCRF-CEM leukemia 95.9% | MOLT-4 leukemia 83.5%

COc1ccccc1Nc1nc2c(s1)C1=CC[C@H]3[C@@H]4CC[C@H]([C@H](C)CCCC(C)C)[C@@]4(C)CC[C@@H]3[C@@]1(C)CC2
inactive: SK-MEL-2 melanoma 115% | EKVX NSCLC 105% | SN12C renal 99.6% | UO-31 renal 73.5% | TK-10 renal 117% | ACHN renal 104% | CAKI-1 renal 90.5% | A498 renal 132% | CCRF-CEM leukemia 109% | MOLT-4 leukemia 104%

CN(C)CCCC1(c2ccc(F)cc2)OCc2cc(-c3cccc4[nH]ccc34)ccc21 (stereo not given)
inactive: SK-MEL-2 melanoma 74.5% | EKVX NSCLC 44.8% | SN12C renal 48.3% | TK-10 renal 58.5% | A498 renal 72% | CCRF-CEM leukemia 16%
active: UO-31 renal -9.8% | ACHN renal 9.24% | CAKI-1 renal 6.71% | MOLT-4 leukemia -8.64%

COc1ccc2[nH]cc(-c3nc(-c4cn(C)c5c(Cl)nccc45)cs3)c2c1
inactive: SK-MEL-2 melanoma 50.9% | EKVX NSCLC 73.7% | SN12C renal 62.5% | UO-31 renal 36.6% | TK-10 renal 71.1% | ACHN renal 22.6% | CAKI-1 renal 60.2% | A498 renal 16% | CCRF-CEM leukemia 22.1% | MOLT-4 leukemia 36.2%

Cn1cccc1C(=O)C1C(c2cccc([N+](=O)[O-])c2)C2C3CCCCC3CN2C12C(=O)Nc1ccc(Cl)cc12 (stereo not given)
inactive: SK-MEL-2 melanoma 66.5% | EKVX NSCLC 46.4% | SN12C renal 59.4% | UO-31 renal 45.5% | TK-10 renal 103% | ACHN renal 59.9% | CAKI-1 renal 17.4% | A498 renal 86% | CCRF-CEM leukemia 58.6% | MOLT-4 leukemia 28%

CCCCCCCCCCCCCCCC(N)c1ccccc1 (stereo not given)
inactive: SK-MEL-2 melanoma 70.8% | EKVX NSCLC 25.3% | SN12C renal 28% | UO-31 renal 26.2% | TK-10 renal 52.2% | A498 renal 60.8%
active: ACHN renal -50.3% | CAKI-1 renal 9.49% | CCRF-CEM leukemia -1.76% | MOLT-4 leukemia -38.6%

CC(=O)[C@@H]1CCC=C2CC[C@]3(C)[C@@H](CC[C@@H]4[C@@]5(C)CCCNC(C)(C)[C@@H]5CC[C@]43C)[C@H]21
inactive: UO-31 renal 18.4% | A498 renal 69.8%
active: SK-MEL-2 melanoma -52.3% | EKVX NSCLC -47.8% | SN12C renal -87.9% | TK-10 renal -46.6% | ACHN renal -82.4% | CAKI-1 renal -92.5% | CCRF-CEM leukemia -23.4% | MOLT-4 leukemia -46.4%

O=C(CSc1nc2ccc([N+](=O)[O-])cc2[nH]1)Nc1ccc(F)cc1
inactive: SK-MEL-2 melanoma 63.6% | EKVX NSCLC 56.5% | SN12C renal 55.6% | UO-31 renal 38.2% | TK-10 renal 77.1% | ACHN renal 68.5% | CAKI-1 renal 45.5% | A498 renal 29.5% | CCRF-CEM leukemia 53.3% | MOLT-4 leukemia 54.2%

CCN(CC)c1nc(SCc2ccccc2Cl)ncc1C
inactive: SK-MEL-2 melanoma 118% | EKVX NSCLC 101% | SN12C renal 96.7% | UO-31 renal 102% | TK-10 renal 117% | ACHN renal 108% | CAKI-1 renal 88.8% | A498 renal 91.2% | CCRF-CEM leukemia 92.7% | MOLT-4 leukemia 105%

Cc1ccc(-c2nn(-c3ccccc3)cc2C=C2C(=O)ON=C2C(C)C)cc1
active: CCRF-CEM leukemia 1.71% | MOLT-4 leukemia -15.6%
inactive: SK-MEL-2 melanoma 84.5% | EKVX NSCLC 102% | SN12C renal 75.9% | UO-31 renal 72% | TK-10 renal 86.9% | ACHN renal 89.3% | CAKI-1 renal 61.3% | A498 renal 84.9%

Cc1cc2c(O)c(-c3cccc(Cl)c3)c3sc(=O)oc3c2cc1C
active: A498 renal 9.01%
inactive: SK-MEL-2 melanoma 37.8% | EKVX NSCLC 93.9% | SN12C renal 36.7% | UO-31 renal 54.2% | TK-10 renal 122% | ACHN renal 44.5% | CAKI-1 renal 40.5% | CCRF-CEM leukemia 44.8% | MOLT-4 leukemia 45.8%

O=C(c1ccc(-c2ccccc2)cc1)c1ccc([N+](=O)[O-])cc1
inactive: SK-MEL-2 melanoma 104% | EKVX NSCLC 98% | SN12C renal 104% | UO-31 renal 97.5% | TK-10 renal 124% | ACHN renal 97.5% | CAKI-1 renal 88.1% | A498 renal 124% | CCRF-CEM leukemia 89% | MOLT-4 leukemia 52.6%
